{"source": "PubChem BioAssay AID651640", "about": "(Broad Institute, 2012)", "note": "“And” between values parts separate entries of the source, which are not always exact repeats. Equal entries are not always repeated. Out of some 350,000 compounds screened, about 6,000 (1.7%) were called active. Not shown: some 5% with an inconclusive outcome. The list comes from a sample in which actives are over-represented; it also holds similar structures and randomly drawn compounds. Values without a mark were called inactive. Cut-off read from the data, not from the text of the source: active = CPE inhibition above about 20% (passing the limit was not always enough); inconclusive = no clear call, values can overlap the other calls; tested in BHK-21 cells.", "data": [{"test": "protection of cells from dengue 2 killing – plate reader, single concentration, primary screen (AID 651640);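 note: 0% = median of neutral control wells and 100% = median of positive control wells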", "settings": "DENV2-infected cells, cytopathic effect rescue, at 9.99 µM, stronger effect = higher value", "values": [{"compound": "CCS(=O)(=O)N1CCCCN2[C@@H](CO)[C@@H](c3ccc(-c4ccccc4)cc3)[C@@H]2C1", "CPE inhibition": "12.3%"}, {"compound": "COc1ccccc1C#Cc1ccc([C@H]2[C@H](CO)N3CCCCN(C(=O)C4CCC4)C[C@@H]23)cc1", "CPE inhibition": "-8.41%"}, {"compound": "O=C(O)C1CCCCC1C(=O)N1CCN(S(=O)(=O)c2ccc(F)cc2)CC1", "note": "(stereo not drawn)", "CPE inhibition": "70.6% (active)"}, {"compound": "C[C@H]1CN([C@@H](C)CO)C(=O)c2cccc(NC(=O)C3CCCCC3)c2O[C@H]1CN(C)C(=O)NC1CCCCC1", "CPE inhibition": "1.03%"}, {"compound": "O=C(c1cnc(Cl)c(Cl)c1)N1CCN(S(=O)(=O)c2ccc(F)cc2)CC1", "CPE inhibition": "1.53%"}, {"compound": "COCc1cn(CC[C@H]2CC[C@@H](NC(=O)Nc3ccc(OC)cc3)[C@@H](CO)O2)nn1", "CPE inhibition": "0.762%"}, {"compound": "Cc1ccccc1C(=O)O", "CPE inhibition": "0.715%"}, {"compound": "c1ccc(-c2ccc(C3[C@@H]4CN(Cc5cccnc5)C[C@H]3N4)cc2)cc1", "note": "(stereo partly drawn)", "CPE inhibition": "-24.3%"}, {"compound": "C[C@@H]1CCCCO[C@H](CN(C)S(=O)(=O)c2cccs2)[C@H](C)CN([C@@H](C)CO)C(=O)c2cc(NS(=O)(=O)c3cccs3)ccc2O1", "CPE inhibition": "-8.04%"}, {"compound": "O=C(c1ccccc1F)N1CC(=O)N2[C@H](CO)[C@H](c3ccc(-c4cccnc4)cc3)[C@H]2C1", "CPE inhibition": "8.17%"}, {"compound": "C[C@H]1CN([C@@H](C)CO)C(=O)c2cc(C3=CCCC3)cnc2O[C@@H]1CN(C)C(=O)c1ccccc1", "CPE inhibition": "-6.29%"}, {"compound": "COc1ccc(-c2ccc(C3[C@@H]4CN(S(=O)(=O)c5cn(C)cn5)C[C@H]3N4)cc2)cc1", "note": "(stereo partly drawn)", "CPE inhibition": "1.06%"}, {"compound": "Cc1ccccc1NC(=O)Cc1nc(COC(=O)C(C)(C)Oc2ccc(Cl)cc2)cs1", "CPE inhibition": "45.3% (active)"}, {"compound": "C[C@@H]1CN([C@H](C)CO)C(=O)c2cc(NS(=O)(=O)c3cccs3)ccc2O[C@@H](C)CCCCO[C@@H]1CN(C)S(=O)(=O)c1cccs1", "CPE inhibition": "-4.08%"}, {"compound": "C[C@@H]1CN([C@@H](C)CO)C(=O)c2cc(N(C)C)ccc2O[C@H]1CN(C)Cc1ccc(C(F)(F)F)cc1", "CPE inhibition": "2.48%"}, {"compound": "CCC1(c2ccccc2)NC(=O)N(CC(=O)c2ccc3c(c2)OCO3)C1=O", "note": "(stereo not drawn)", "CPE inhibition": "4.81%"}, {"compound": "Cc1nc(N)nc(SCc2ccc([N+](=O)[O-])cc2)c1N", "CPE inhibition": "5.04%"}, {"compound": "COCC#Cc1cnc2c(c1)C(=O)N([C@@H](C)CO)C[C@@H](C)[C@@H](CN(C)C(=O)Nc1ccc(OC)cc1)O2", "CPE inhibition": "-9.58%"}, {"compound": "C[C@@H]1CCCCO[C@@H](CN(C)S(=O)(=O)c2cn(C)cn2)[C@H](C)CN([C@@H](C)CO)C(=O)c2cc(NC(=O)Nc3ccccc3)ccc2O1", "CPE inhibition": "-1.09%"}, {"compound": "CCC(=O)N1C[C@@H](C)[C@@H](OC)CN(C)C(=O)c2ccc(NC(=O)C3CCCCC3)cc2OC[C@@H]1C", "CPE inhibition": "-0.243%"}, {"compound": "O=C(CN1CCOCC1)N[C@H]1CC[C@@H](CCNS(=O)(=O)c2ccccc2F)O[C@H]1CO", "CPE inhibition": "1.76%"}, {"compound": "O=C(C[C@@H]1CC[C@H]2[C@@H](COC[C@@H](O)CN2C(=O)c2ccc3c(c2)OCO3)O1)NC1CCCC1", "CPE inhibition": "-3.32%"}, {"compound": "COc1ccc(-c2ccc([C@@H]3[C@@H](CO)N4CCCCN(C(=O)NC(C)C)C[C@H]34)cc2)cc1", "CPE inhibition": "63.6% (active)"}, {"compound": "O=C(O)c1ccccc1-c1cccc2nncn12", "CPE inhibition": "-0.993%"}, {"compound": "COC(=O)CN1C(=O)[C@H]2[C@@H](C3CC3)N3C(=O)CN(Cc4ccc(-c5ccccc5)cc4)C(=O)[C@@]3(Cc3ccccc3)[C@H]2C1=O", "CPE inhibition": "3.26%"}, {"compound": "CC(C)CC(COCc1ccc(Cl)cc1)N1CCN(C(=O)c2ccc(C(F)(F)F)cc2)CCC1=O", "note": "(stereo not drawn)", "CPE inhibition": "49.9% (active)"}, {"compound": "O=C(C[C@H]1CC[C@@H](NC(=O)CC2CC2)[C@@H](CO)O1)NCc1ccccc1", "CPE inhibition": "3.95%"}, {"compound": "O=C(C1CCN(S(=O)(=O)c2ccc(Br)s2)CC1)N1CCN(c2ccccc2)CC1", "CPE inhibition": "-4.17%"}, {"compound": "C/C=C/c1ccc(C2[C@H]3CNC[C@@H]2N3C(=O)Nc2ccc(F)cc2)cc1", "note": "(stereo partly drawn)", "CPE inhibition": "0.029% and 10.5%"}, {"compound": "C[C@@H]1CCCCO[C@@H](CN(C)Cc2ccncc2)[C@H](C)CN([C@@H](C)CO)C(=O)c2cc(NS(=O)(=O)c3ccccc3)ccc2O1", "CPE inhibition": "-0.228%"}, {"compound": "O=C(CN1CCOCC1)N[C@@H]1CC[C@H](CCNS(=O)(=O)c2ccccc2F)O[C@H]1CO", "CPE inhibition": "28.5% (active)"}, {"compound": "COCC(=O)N(C)C[C@@H]1Oc2cc(C#CCC(C)C)ccc2S(=O)(=O)N([C@@H](C)CO)C[C@@H]1C", "CPE inhibition": "-6.44%"}, {"compound": "C[C@@H]1CN([C@@H](C)CO)C(=O)c2cc(NC(=O)Cc3ccccc3)ccc2O[C@H]1CN(C)CC1CC1", "CPE inhibition": "31.5% (active)"}, {"compound": "C[C@@H](NC(=O)C[C@@H]1C=C[C@@H](NC(=O)CN2CCOCC2)[C@H](CO)O1)c1ccccc1", "CPE inhibition": "-6.9%"}, {"compound": "O=C(C[C@@H]1CC[C@H](NC(=O)Cc2ccccn2)[C@H](CO)O1)NCCc1ccncc1", "CPE inhibition": "1.65%"}, {"compound": "C[C@@H]1CN([C@@H](C)CO)C(=O)c2cc(NC(=O)NC3CCCCC3)ccc2O[C@@H](C)CCCCO[C@H]1CN(C)Cc1ccccc1", "CPE inhibition": "1.48%"}, {"compound": "Cc1cc(C(=O)OCC(=O)N2c3ccccc3NC(=O)C2(C)C)c(C)n1-c1ccccc1", "CPE inhibition": "-1.8%"}, {"compound": "O=C(NC[C@@H]1[C@@H](c2ccccc2)[C@H](CO)N1C(=O)Cc1cccnc1)C1CC1", "CPE inhibition": "-4.58%"}, {"compound": "CCOc1ccccc1Nc1ccc(C(=O)O)cc1[N+](=O)[O-]", "CPE inhibition": "2.94%"}, {"compound": "COc1cc(F)c(C2=CC(=O)CC(C)(C)C2)cc1F", "CPE inhibition": "26.9% (active)"}, {"compound": "Cc1cc(C)c(-c2c(O)c3ccccc3n(C)c2=O)c(C)c1", "CPE inhibition": "72% (active)"}, {"compound": "CCC(=O)N(C)C[C@H]1Oc2cc(C#CCOC)ccc2S(=O)(=O)N([C@H](C)CO)C[C@H]1C", "CPE inhibition": "77.3% (active)"}, {"compound": "C[C@@H]1CN([C@H](C)CO)C(=O)c2cc(C#CC3(O)CCCC3)cnc2O[C@H]1CN(C)C(=O)C1CCC1", "CPE inhibition": "35.8% (active)"}, {"compound": "CCCNC(=O)N1[C@H](CO)[C@H](c2ccccc2)[C@H]1CNC(=O)C1CCCCC1", "CPE inhibition": "-12%"}, {"compound": "COc1ccc2c3c(n(C)c2c1)[C@@H](CO)N(C(=O)c1cccnc1)CC31CCN(C(=O)c2cccnc2)CC1", "CPE inhibition": "-1.97%"}, {"compound": "COc1cccc(NC(=O)CN(C)CC(=O)Nc2ccc3c(c2)CCC3)c1", "CPE inhibition": "4.15%"}, {"compound": "COCC#Cc1cnc2c(c1)C(=O)N([C@@H](C)CO)C[C@H](C)[C@@H](CN(C)Cc1ccccc1)O2", "CPE inhibition": "7.93%"}, {"compound": "O=C(C[C@@H]1CC[C@@H]2[C@H](COC[C@H](O)CN2S(=O)(=O)c2ccc(Cl)cc2)O1)N[C@@H]1CCN(Cc2ccccc2)C1", "CPE inhibition": "3.99%"}, {"compound": "COc1ccccc1Cc1c(-c2ccc(F)cc2)nc2ccc(C)cn12", "CPE inhibition": "-9.92%"}, {"compound": "COc1ccc(C2=NN(C(=O)CCC(=O)O)C(c3cccs3)C2)cc1OC", "note": "(stereo not drawn)", "CPE inhibition": "-2.94%"}, {"compound": "CC(=O)N(C)C[C@@H]1Oc2ncc(C#Cc3ccc(F)cc3)cc2C(=O)N([C@H](C)CO)C[C@@H]1C", "CPE inhibition": "28.5% (active)"}, {"compound": "CC(C)NC(=O)N(C)C[C@@H]1Oc2ccc(NC(=O)Cn3cnnn3)cc2CC(=O)N([C@H](C)CO)C[C@H]1C", "CPE inhibition": "-6.63%"}, {"compound": "COCC(=O)N1CCC2(CC1)CN(C(=O)Nc1ccccc1F)[C@@H](CO)c1c2c2ccc(OC)cc2n1C", "CPE inhibition": "-0.316%"}, {"compound": "C[C@H](O)C#Cc1ccc([C@H]2[C@H](CO)N3CCCCN(C(=O)c4ccc(F)cc4)C[C@@H]23)cc1", "CPE inhibition": "41.2% (active)"}, {"compound": "CCC(CC)COC(=O)C1=C(C)NC(=O)NC1c1ccc([N+](=O)[O-])cc1", "note": "(stereo not drawn)", "CPE inhibition": "4.17%"}, {"compound": "CCCN1C[C@@H](C)[C@@H](OC)CN(C)C(=O)c2ccc(NS(C)(=O)=O)cc2OC[C@@H]1C", "CPE inhibition": "-1.47%"}, {"compound": "O=C(C[C@H]1CC[C@H]2[C@@H](COC[C@H](O)CN2Cc2nccs2)O1)NCc1ccc(Oc2ccccc2)cc1", "CPE inhibition": "3.47%"}, {"compound": "OC[C@@H]1[C@H](c2ccc(C#Cc3ccccc3)cc2)[C@@H]2CN(Cc3cncnc3)CCCCN12", "CPE inhibition": "4.64%"}, {"compound": "COC(=O)c1c(-c2ccc(OC)cc2)c2c(c3c4ccccc4n(S(=O)(=O)c4ccc(C)cc4)c13)C(=O)N(C)C2", "CPE inhibition": "2.43%"}, {"compound": "C[C@@H]1CN([C@H](C)CO)C(=O)Cc2cc(NC(=O)Cc3ccccc3)ccc2O[C@H]1CN(C)S(=O)(=O)c1cccs1", "CPE inhibition": "1.69%"}, {"compound": "C[C@@H]1CCCCO[C@@H](CN(C)S(C)(=O)=O)[C@H](C)CN([C@@H](C)CO)C(=O)c2cc(NC(=O)Nc3ccc4c(c3)OCO4)ccc2O1", "CPE inhibition": "12.2%"}, {"compound": "COC(=O)C1=C(C)N(Cc2ccc(C(F)(F)F)cc2)C(=NCc2ccccc2)NC1c1ccccc1C(F)(F)F", "note": "(stereo not drawn)", "CPE inhibition": "16%"}, {"compound": "CO[C@@H]1CN(C)C(=O)c2cc(NC(=O)c3ccccc3)ccc2OC[C@H](C)N(C(=O)CN(C)C)C[C@H]1C", "CPE inhibition": "-4.5%"}]}]}
